“And” between values parts separate entries of the source, which are not always exact repeats. Equal entries are not always repeated. Inconclusive results are not listed. The source made the active and inactive calls. Unless noted, the call rests on the fitted dose curve; in most records, active means well fitted curve in the direction sought with a large enough effect in the repeat runs; inconclusive means weak or mixed curves; inactive means no such curve, though single readings can be large; an effect the other way counts as inactive or inconclusive.
Legend:
[1] = qHTS assay to identify small molecule antagonists of the androgen receptor (AR) signaling pathway using the MDA cell line in the presence of 0.5 nM R1881 - cell viability counter screen (AID 1259242); further: nearly all actives have a fitted effect of over 45% in size; further: potency means the concentration at half of the fitted maximal effect
Summary of the method: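 Cytotoxicity toward MDA-kb2 cells is measured by CellTiter-Fluor live-cell protease fluorescence after 16 hr compound exposure at 37C in the presence of 0.5 nM R1881 stimulator.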

[2] = qHTS assay to identify small molecule HDAC inhibitors (AID 1259364); further: top concentration of the series differs between compounds; nearly all actives have a fitted effect of over 45% in size
Summary of the method: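 Homogeneous cell-based luminescent assay of endogenous class I/II HDAC activity; HCT-116 cells, 2 h compound exposure, 30 min HDAC-Glo development at RT.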

[3] = qHTS assay to identify small molecule HDAC inhibitors - cell viability counter screen (AID 1259365); further: series mostly up to about 92 µM; nearly all actives have a fitted effect of over 50% in size
Summary of the method: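 HCT-116 wild-type, overnight attachment; 2hr drug exposure, 37C; CellTiter-Glo luminescent ATP readout after 30min RT.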

[4] = qHTS assay to identify small molecule agonists of the sonic hedgehog signaling (Shh) pathway - cell viability counter screen (AID 1259366); further: nearly all actives have a fitted effect of over 50% in size; further: potency means the concentration at half of the fitted maximal effect
Summary of the method: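 Compounds in DMSO were pin-transferred onto 3T3 Gli1-Luc cells that had settled 4hr; plates then stood 24hr at 37C and 5% CO2. One hour before the end, CellTiter-Fluor was added and fluorescence recorded.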

[5] = qHTS assay to identify small molecule antagonists of the sonic hedgehog signaling (Shh) pathway - cell viability counter screen (AID 1259367); further: nearly all actives have a fitted effect of over 55% in size; further: potency means the concentration at half of the fitted maximal effect
Summary of the method: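 Seed 3T3 Gli1-Luc cells at 2,000 per well; incubate 4 hr; add compound in DMSO, then conditioned medium; incubate at 37C with 5% CO2; add CellTiter-Fluor after 23 hr; read fluorescence 1 hr later.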

[6] = qHTS assay to identify small molecule agonists of the sonic hedgehog signaling (Shh) pathway (AID 1259368; calls by dose curve;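 further: NIH/3T3-derived 3T3Gli1-Luc cells carrying a stable Gli1-driven firefly luciferase reporter; series mostly up to about 92 µM; nearly all actives have a fitted effect of over 15% in size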)
Summary of the method: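 Steps: seed 3T3 Gli1-Luc cells, incubate 4 hr at 37 C, pin-transfer compounds in DMSO alongside a positive control, incubate 24 hr, add luciferase detection reagent, wait 30 min at room temperature, read luminescence.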

[7] = qHTS assay to identify small molecule antagonists of the sonic hedgehog signaling (Shh) pathway (AID 1259369; calls by dose curve; further: nearly all actives have a fitted effect of over 45% in size; further: potency means the concentration at half of the fitted maximal effect)
Summary of the method: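 Inhibition of Shh signalling is measured as reduced Gli1-response-element firefly luciferase output in an NIH/3T3-derived stable reporter clone stimulated with conditioned medium for 24hr.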

[8] = target: Estrogen receptor (Homo sapiens) (UniProt P03372); test: qHTS assay to identify small molecule antagonists of the estrogen receptor alpha (ER-alpha) signaling pathway using the BG1 cell line in the presence of 0.1 nM 17-beta-estradiol (AID 1259244); further: nearly all actives have a fitted effect of over 50% in size; further: potency means the concentration at half of the fitted maximal effect
Chain of Estrogen receptor (Homo sapiens) (P03372 whole entry, looked up): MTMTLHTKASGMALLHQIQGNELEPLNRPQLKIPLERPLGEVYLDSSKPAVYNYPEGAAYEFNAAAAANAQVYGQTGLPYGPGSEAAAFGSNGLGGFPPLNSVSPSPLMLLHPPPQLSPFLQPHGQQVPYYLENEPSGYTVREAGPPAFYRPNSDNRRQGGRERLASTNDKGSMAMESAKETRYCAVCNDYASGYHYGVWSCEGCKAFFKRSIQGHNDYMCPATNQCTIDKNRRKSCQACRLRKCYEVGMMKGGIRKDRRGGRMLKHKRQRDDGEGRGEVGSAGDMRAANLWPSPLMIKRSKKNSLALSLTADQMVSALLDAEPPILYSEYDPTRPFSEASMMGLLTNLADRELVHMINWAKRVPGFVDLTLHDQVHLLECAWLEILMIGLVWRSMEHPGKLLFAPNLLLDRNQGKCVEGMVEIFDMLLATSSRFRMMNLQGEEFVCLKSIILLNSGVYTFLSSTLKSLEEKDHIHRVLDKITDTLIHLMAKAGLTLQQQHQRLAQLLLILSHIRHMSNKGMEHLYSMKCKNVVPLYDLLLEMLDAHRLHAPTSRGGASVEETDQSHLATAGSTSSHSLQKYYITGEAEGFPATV
Summary of the method: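 After 5 days in hormone-depleted medium (charcoal-stripped serum, no phenol red), VM7Luc4E2 cells were seeded, incubated 24 h, then co-treated with compound and 0.1 nM (final) estradiol for 22 h before luminescence detection.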

[9] = target: Androgen receptor (Homo sapiens) (UniProt P10275); test: qHTS assay to identify small molecule antagonists of the androgen receptor (AR) signaling pathway using the MDA cell line in the presence of 0.5 nM R1881 (AID 1259243); further: nearly all actives have a fitted effect of over 50% in size; further: potency means the concentration at half of the fitted maximal effect
Chain of Androgen receptor (Homo sapiens) (P10275 whole entry, looked up): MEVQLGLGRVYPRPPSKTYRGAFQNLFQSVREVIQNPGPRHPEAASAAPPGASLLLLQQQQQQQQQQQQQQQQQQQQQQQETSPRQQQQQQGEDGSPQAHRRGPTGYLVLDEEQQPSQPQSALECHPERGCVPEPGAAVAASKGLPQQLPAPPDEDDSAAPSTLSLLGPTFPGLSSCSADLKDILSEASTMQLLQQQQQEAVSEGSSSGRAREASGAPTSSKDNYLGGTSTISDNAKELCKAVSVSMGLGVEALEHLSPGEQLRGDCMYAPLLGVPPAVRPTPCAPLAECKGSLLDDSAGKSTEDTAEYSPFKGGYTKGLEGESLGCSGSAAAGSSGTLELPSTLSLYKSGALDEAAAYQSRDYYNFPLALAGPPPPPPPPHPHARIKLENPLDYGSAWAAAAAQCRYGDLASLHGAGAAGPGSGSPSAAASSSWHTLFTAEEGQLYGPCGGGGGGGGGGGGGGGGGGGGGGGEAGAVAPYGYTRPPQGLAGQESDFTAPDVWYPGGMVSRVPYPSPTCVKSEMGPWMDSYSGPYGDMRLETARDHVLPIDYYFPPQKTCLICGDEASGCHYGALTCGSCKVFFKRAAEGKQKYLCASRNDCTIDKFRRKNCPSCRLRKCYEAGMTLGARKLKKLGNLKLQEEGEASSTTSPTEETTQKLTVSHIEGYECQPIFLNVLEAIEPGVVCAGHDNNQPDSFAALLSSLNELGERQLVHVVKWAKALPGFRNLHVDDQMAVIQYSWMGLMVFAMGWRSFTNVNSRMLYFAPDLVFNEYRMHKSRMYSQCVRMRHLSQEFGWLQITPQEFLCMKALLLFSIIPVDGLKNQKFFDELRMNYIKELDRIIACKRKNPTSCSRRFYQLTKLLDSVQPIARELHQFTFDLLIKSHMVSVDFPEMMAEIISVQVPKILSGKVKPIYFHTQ
Summary of the method: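 Steps: seed MDA-kb2 cells, incubate 5 hr at 37C; pin-transfer compounds in DMSO; add R1881 to 0.5 nM final; incubate 16 hr; add ONE-Glo, wait 30 min at room temperature; read luminescence.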

[10] = qHTS assay to identify small molecule phospholipidosis (PLD) inducers (AID 1259344; active means well fitted curve in the direction sought with a large enough effect; an effect the other way counts as inactive or inconclusive)
Summary of the method: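 Quantitative HTS in HepG2: compound plus LipidTOX Red dye for 24 h, paraformaldehyde fixation with Hoechst 33342, widefield high-content imaging; amiodarone as positive and DMSO as negative control.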
On the % scale 0 is the no-effect control and ±100 the full control effect.

Brc1c(Br)c(Br)c(Oc2c(Br)c(Br)c(Br)c(Br)c2Br)c(Br)c1Br
inactive: viability change, negative = cytotoxic [1] -0.43% [at 19 µM] | activity change, negative = inhibition [2] -0.806% [at 19 µM] | activity change, negative = cytotoxicity [3] 2.12% [at 19 µM] | viability change, negative = cytotoxic [4] -1.06% [at 19 µM] | viability change, negative = cytotoxic [5] 4.4% [at 19 µM] | activity change [6] 0.699% [at 18.9 µM, active compounds read high] | activity change, negative = inhibition [7] 16.8% [at 19 µM]

Clc1ccc(C(Cl)(Cl)Cl)c(Cl)c1
inactive: Potency [1] | Potency [2] | Potency [3] | Potency [4] | Potency [5] | Potency [6]

Oc1ccc(C2(c3ccc(O)cc3)c3ccccc3-c3ccccc32)cc1
inactive: Potency [1] | Potency [2] | Potency [3] | Potency [6]
active: Potency [4] 54.5 µM | Potency [5] 27.3 µM | Potency [7] 27.3 µM

CC(=O)[O-].CC(=O)[O-].O.O.[Cd+2]
inactive: Potency [1] | Potency [3] | Potency [6]
active: Potency [4] 3.8 µM | Potency [5] 8.51 µM | Potency [7] 1.07 µM

CC(C)[C@H](C(=O)O[C@H](C#N)c1cccc(Oc2ccccc2)c1)c1ccc(Cl)cc1
inactive: Potency [1] | Potency [3] | Potency [4] | Potency [5] | Potency [6]

O=C(O)C1C2CCC(O2)C1C(=O)O (stereo not given)
inactive: Potency [1] | Potency [2] | Potency [3] | Potency [6]
active: Potency [4] 19.6 µM and 11.2 µM | Potency [7] 15.8 µM

CCN
inactive: Potency [1] | Potency [3] | Potency [4] | Potency [5] | Potency [6]

O=[N+]([O-])O.O=[N+]([O-])O.[Cd]
inactive: Potency [1] | Potency [2] | Potency [3]
active: Potency [4] 8.63 µM | Potency [5] 15.4 µM | Potency [7] 1.72 µM

CN(C)C(=S)[S-].CN(C)C(=S)[S-].[Cu+2]
active: Potency [1] 5.92 µM | Potency [4] 2.64 µM | Potency [5] 3.33 µM | Potency [7] 1.49 µM
inactive: activity change, negative = inhibition [2] -15% [at 19 µM]

O=CC(Br)(Br)Br
active: Potency [1] 43.1 µM | Potency [4] 24.3 µM | Potency [5] 60.9 µM | Potency [7] 24.3 µM
inactive: Potency [2] | Potency [3] | Potency [6]

CC1(C)C(/C=C(\Cl)C(F)(F)F)C1C(=O)OC(C#N)c1cccc(Oc2ccccc2)c1 (stereo not given)
inactive: Potency [1] | Potency [2] | Potency [3] | Potency [5] | Potency [6] | Potency [7]

BrC(Br)Br
inactive: Potency [1] | Potency [2] | Potency [3] | Potency [4] | Potency [5] | Potency [6] | Potency [7]

COP(=O)(OC)SCn1c(=O)oc2cc(Cl)cnc21
inactive: Potency [1] | Potency [3] | Potency [4] | Potency [5] | Potency [6] | Potency [7]

CCOP(=S)(OCC)OC(Cl)C(Cl)(Cl)Cl (stereo not given)
inactive: Potency [1] | Potency [3] | Potency [4] | Potency [5] | Potency [6] | Potency [7]

CC(C)OC(=O)C(O)(c1ccc(Cl)cc1)c1ccc(Cl)cc1
inactive: Potency [1] | Potency [2] | Potency [3] | Potency [4] | Potency [5]
active: Potency [7] 54.5 µM

CC(=O)[O-].[Tl+]
inactive: Potency [1] | Potency [2] | Potency [3] | Potency [4] | Potency [6]

O=C/C(Cl)=C(/Cl)C(=O)O
active: Potency [7] 38.6 µM
inactive: Potency [8] | Potency [2] | Potency [3] | Potency [6]

CC1(C)CN=C(NN=C(/C=C/c2ccc(C(F)(F)F)cc2)/C=C/c2ccc(C(F)(F)F)cc2)NC1
inactive: Potency [2] | Potency [3] | Potency [6]
active: Potency [9] 17.2 µM | Potency [8] 48.6 µM | Potency [4] 19.3 µM | Potency [5] 17.2 µM | Potency [7] 6.86 µM

CC[C@H]1C[C@@H]2C[C@H]3c4[nH]c5ccc(OC)cc5c4CCN(C2)[C@@H]13
active: Potency [9] 60.1 µM | Potency [4] 53.5 µM | Potency [5] 60.1 µM | Potency [7] 12 µM
inactive: Potency [10] | Potency [2] | Potency [3] | Potency [6]

Nc1ccc(Cc2ccc(N)c(Cl)c2)cc1Cl
inactive: Potency [2] | Potency [3]
active: Potency [8] 59.1 µM | Potency [5] 52.7 µM

S=C=Nc1cccc2ccccc12
active: Potency [8] 19.1 µM | Potency [4] 53.9 µM
inactive: Potency [2] | Potency [3]

Cc1ccc(CCl)cc1
inactive: Potency [9] | Potency [8] | Potency [2] | Potency [3] | Potency [4] | Potency [6] | Potency [7]

CCOC(=O)OC1=C(c2cc(C)ccc2C)C(=O)NC12CCC(OC)CC2 (stereo not given)
active: Potency [7] 17.2 µM
inactive: Potency [8] | Potency [2] | Potency [3] | Potency [4] | Potency [5] | Potency [6]

CCCCCCCCCCCCBr
inactive: Potency [8] | Potency [2] | Potency [3] | Potency [4] | Potency [5] | Potency [6] | Potency [7]

O=C(CCl)C(Cl)Cl
active: Potency [4] 17.4 µM | Potency [5] 17.4 µM
inactive: Potency [8] | Potency [2] | Potency [3] | Potency [6]

Nc1ccc([N+](=O)[O-])cc1Cl
inactive: Potency [8] | Potency [2] | Potency [3] | Potency [4] | Potency [5] | Potency [6] | Potency [7]
active: Potency [9] 24.3 µM

Reference: PubChem BioAssay (Tox21)
